Experimental data reported in PubChem BioAssay AID1159580 (chemical genetic matrix, 2015).
In all, about 5,500 compounds went through this assay and about 2,000 (36%) were called active. Not shown: some 18% with an inconclusive outcome. Rule as the data show it: active = normalized growth mostly below about 0.91 (no sharp cut-off); inconclusive = no clear call, values can overlap the other calls; inactive = mostly above about 0.92. Some of the results follow.

Experiment: chemical genetic growth profiling, strain panel (AID 1159580);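 also: tested at 20 µM; growth read once vehicle control cultures reached saturation at 30 °C; 1 = growth at the plate median or of vehicle wells; lower values mean less growth of the strain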
Conditions: growth OD

Measured: normalized growth

CN(C)CC/C=C1\c2ccccc2Sc2ccc(Cl)cc21
inactive: S. cerevisiae deletion strains, locus YJR043C, strain POL32, active compounds read low 1.03 | S. cerevisiae deletion strains, locus YJR075W, strain HOC1, active compounds read low 0.884 | S. cerevisiae deletion strains, locus YKL009W, strain mrt4, active compounds read low 0.989 | S. cerevisiae deletion strains, locus YKL068W, active compounds read low 1.01 | S. cerevisiae deletion strains, locus YKL085W, strain MDH1 (second series), active compounds read low 1.03 | S. cerevisiae deletion strains, locus YKL085W, strain MDH1, active compounds read low 1.03 | S. cerevisiae deletion strains, locus YKL190W, strain CNB1, active compounds read low 0.982 | S. cerevisiae deletion strains, locus YKR026C, strain gcn3, active compounds read low 0.992 | S. cerevisiae deletion strains, locus YKR091W, strain srl3, active compounds read low 0.987 | S. cerevisiae deletion strains, locus YLL001W, strain dnm1, active compounds read low 0.904 | S. cerevisiae deletion strains, locus YLL026W, active compounds read low 0.981 | S. cerevisiae deletion strains, locus YLL041C, strain sdh2, active compounds read low 0.993 | S. cerevisiae deletion strains, locus YLR058C, strain SHM2, active compounds read low 0.933 | S. cerevisiae deletion strains, locus YLR102C, strain apc9, active compounds read low 1.02 | S. cerevisiae deletion strains, locus YLR113W, strain HOG1, active compounds read low 0.915 | S. cerevisiae deletion strains, locus YLR221C, strain rsa3, active compounds read low 0.947 | S. cerevisiae deletion strains, locus YLR262C, strain YPT6 (second series), active compounds read low 1.1 | S. cerevisiae deletion strains, locus YLR268W, strain sec22, active compounds read low 1.01 | S. cerevisiae deletion strains, locus YLR320W, strain mms22, active compounds read low 0.951 | S. cerevisiae deletion strains, locus YLR330W, strain CHS5, active compounds read low 0.999 | S. cerevisiae deletion strains, locus YLR357W, strain rsc2, active compounds read low 0.935 | S. cerevisiae deletion strains, locus YLR371W, strain rom2, active compounds read low 1.01 | S. cerevisiae deletion strains, locus YLR384C, strain iki3, active compounds read low 0.987 | S. cerevisiae deletion strains, locus YML016C, strain PPZ1, active compounds read low 0.994 | S. cerevisiae deletion strains, locus YML032C, strain rad52, active compounds read low 0.947 | S. cerevisiae deletion strains, locus YML120C, strain ndi1, active compounds read low 0.998 | S. cerevisiae deletion strains, locus YML124C, strain tub3, active compounds read low 1.02 | S. cerevisiae deletion strains, locus YMR078C, strain ctf18, active compounds read low 1.02 | S. cerevisiae deletion strains, locus YMR125W, strain sto1, active compounds read low 0.923 | S. cerevisiae deletion strains, locus YMR129W, active compounds read low 1 | S. cerevisiae deletion strains, locus YMR205C, strain PFK2, active compounds read low 0.921 | S. cerevisiae deletion strains, locus YMR223W, strain ubp8, active compounds read low 0.935 | S. cerevisiae deletion strains, locus YMR307W, strain GAS1, active compounds read low 0.903 | S. cerevisiae deletion strains, locus YNL067W, strain RPL9B, active compounds read low 0.929 | S. cerevisiae deletion strains, locus YNL071W, strain lat1, active compounds read low 0.934 | S. cerevisiae deletion strains, locus YNL183C, strain NPR1, active compounds read low 0.872 | S. cerevisiae deletion strains, locus YNL233W, strain BNI4, active compounds read low 0.891 | S. cerevisiae deletion strains, locus YNL248C, strain rpa49, active compounds read low 0.917 | S. cerevisiae deletion strains, locus YNL250W, strain rad50, active compounds read low 1.03 | S. cerevisiae deletion strains, locus YNL271C, strain bni1, active compounds read low 1.01 | S. cerevisiae deletion strains, locus YNL298W, strain CLA4, active compounds read low 1 | S. cerevisiae deletion strains, locus YNL307C, strain MCK1, active compounds read low 0.999 | S. cerevisiae deletion strains, locus YNL322C, strain KRE1 (second series), active compounds read low 1.03 | S. cerevisiae deletion strains, locus YNR049C, strain mso1, active compounds read low 0.996 | S. cerevisiae deletion strains, locus YNR052C, strain pop2, active compounds read low 0.964 | S. cerevisiae deletion strains, locus YOL012C, strain htz1 1.87 | S. cerevisiae deletion strains, locus YOL147C, strain pex11, active compounds read low 1.02 | S. cerevisiae deletion strains, locus YOR001W, strain rrp6, active compounds read low 0.935 | S. cerevisiae deletion strains, locus YOR061W, strain CKA2, active compounds read low 0.941 | S. cerevisiae deletion strains, locus YOR069W, strain VPS5, active compounds read low 1 | S. cerevisiae deletion strains, locus YOR080W, strain dia2, active compounds read low 0.975 | S. cerevisiae deletion strains, locus YOR136W, strain idh2, active compounds read low 1.02 | S. cerevisiae deletion strains, locus YOR144C, strain elg1, active compounds read low 1.01 | S. cerevisiae deletion strains, locus YOR184W, strain ser1, active compounds read low 1.06 | S. cerevisiae deletion strains, locus YOR231W, strain MKK1, active compounds read low 0.869 | S. cerevisiae deletion strains, locus YOR265W, strain rbl2, active compounds read low 0.974 | S. cerevisiae deletion strains, locus YOR316C, strain cot1, active compounds read low 1.02 | S. cerevisiae deletion strains, locus YPL240C, strain hsp82, active compounds read low 0.981 | S. cerevisiae deletion strains, locus YPL241C, strain CIN2, active compounds read low 1.01 | S. cerevisiae deletion strains, locus YPL256C, strain CLN2, active compounds read low 0.95 | S. cerevisiae deletion strains, locus YPR119W, strain clb2, active compounds read low 1.03 | S. cerevisiae deletion strains, locus YPR141C, strain kar3, active compounds read low 1.02 | S. cerevisiae deletion strains, locus YPR167C, strain met16, active compounds read low 1.01 | S. cerevisiae deletion strains, strain wtn01, active compounds read low 0.937 | S. cerevisiae strains, strain wild type, active compounds read low 0.956
active: S. cerevisiae deletion strains, locus YJR066W, strain TOR1, active compounds read low 0.815 | S. cerevisiae deletion strains, locus YKL160W, strain elf1, active compounds read low 0.867 | S. cerevisiae deletion strains, locus YLR027C, strain aat2, active compounds read low 0.881 | S. cerevisiae deletion strains, locus YLR039C, strain RIC1, active compounds read low 1.5 [resistant] | S. cerevisiae deletion strains, locus YLR258W, strain gsy2, active compounds read low 0.894 | S. cerevisiae deletion strains, locus YLR262C, strain YPT6, active compounds read low 1.62 [resistant] | S. cerevisiae deletion strains, locus YLR342W, strain FKS1 (second series), active compounds read low 0.667 | S. cerevisiae deletion strains, locus YLR342W, strain FKS1, active compounds read low 0.724 | S. cerevisiae deletion strains, locus YLR370C, strain arc18, active compounds read low 0.749 | S. cerevisiae deletion strains, locus YLR418C, strain cdc73, active compounds read low 0.661 | S. cerevisiae deletion strains, locus YMR058W, strain fet3, active compounds read low 0.775 | S. cerevisiae deletion strains, locus YMR231W, strain pep5, active compounds read low 0.0779 | S. cerevisiae deletion strains, locus YNL209W, strain ssb2, active compounds read low 0.665 | S. cerevisiae deletion strains, locus YOL006C, strain TOP1, active compounds read low 0.42 | S. cerevisiae deletion strains, locus YOR070C, strain gyp1, active compounds read low 0.804 | S. cerevisiae deletion strains, locus YOR083W, strain WHI5, active compounds read low 0.735 | S. cerevisiae deletion strains, locus YOR106W, strain vam3, active compounds read low 0.393 | S. cerevisiae deletion strains, locus YOR270C, strain vph1, active compounds read low 0.41 | S. cerevisiae deletion strains, locus YOR290C, strain snf2, active compounds read low 0.818 | S. cerevisiae deletion strains, locus YPL051W, strain arl3, active compounds read low 0.76 | S. cerevisiae deletion strains, locus YPL078C, strain atp4, active compounds read low 0.835 | S. cerevisiae deletion strains, locus YPL106C, strain sse1, active compounds read low 0.802 | S. cerevisiae deletion strains, locus YPR163C, strain tif3, active compounds read low 0.827
